Test results as given in PubChem BioAssay AID1578 (Sanford-Burnham Center for Chemical Genomics, 2009).
About 3,000 (1%) of roughly 290,000 compounds were called active. Cut-off read from the data, not from the text of the source: active = inhibition mostly above about 36% (no sharp cut-off); inactive = mostly below about 34%. What follows is part of a selection rich in actives, with near analogues and random picks from the rest.

Test: inhibition of NOD1-driven NF-kB reporter – cell-based, luminescence, uHTS, primary screen (AID 1578);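 note: HEK-293T reporter cells stimulated with the NOD1 agonist gamma-tri-DAP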
Details: NOD1-driven NF-kB luciferase reporter cells, at 4 µM, stronger effect = higher value
In the case of `COC(=O)N/N=C/c1ccc([N+](=O)[O-])s1`, the inhibition is reported as -14.7% (inactive).
In the case of `CCOC(=O)C1CCN(S(=O)(=O)c2c(C)noc2C)CC1`, the inhibition is reported as -15.9% (inactive).
For `CCCCn1c(SCC(=O)Nc2nnc(C)s2)nnc1-c1ccoc1C`, the inhibition was 8.6% (inactive).
In the case of `COc1cc(Cl)c(C)cc1NC(=O)c1ccc(NS(=O)(=O)c2ccc(F)c(F)c2)cc1`, the inhibition is reported as 14.5% (inactive).
In the case of `Cc1nc2nc(-c3ccc(Cl)cc3)cn2nc1C`, the inhibition is reported as -11.9% (inactive).
With `CN1CCN(C(=O)CCC(=O)O)CC1` the inhibition was -14.8% (inactive).
For `Cc1cc(C)n(-c2ccc(C(=O)Nc3ccccn3)cc2)n1`, the inhibition was -30.3% (inactive).
For `CC(CNC(=O)COc1ccccc1)OC(=O)Nc1cccc(Cl)c1` (centres undefined), the inhibition was 16.6% (inactive).
In the case of `CCOc1ccc(NC(=O)C2CCN(S(=O)(=O)c3ccc4c(c3)CC(C)N4C(C)=O)CC2)cc1` (centres undefined), the inhibition is reported as -19.4% (inactive).
For `Nc1nnc(/C=C/c2ccccc2)s1`, the inhibition was -41.9% (inactive).
In the case of `CCCCN1C(C)=CC(=C2C(=O)c3ccccc3C2=O)C=C1C`, the inhibition is reported as -16.5% (inactive).
For `Cc1c(C)n(CC(O)CN(CCO)CCO)c2ccccc12` (centres undefined), the inhibition was -21.9% (inactive).
With `CC1(O)CC(c2ccc(Cl)cc2)=NN1C(=O)c1ccc(Cl)cc1` (centres undefined) the inhibition was -27.7% (inactive).
In the case of `CCOC(=O)c1c(NC(=O)N/N=C/c2ccc(O)c(OC)c2)sc(C(C)=O)c1C`, the inhibition is reported as 53.1% (active).
With `COc1ccc(C2NC(=S)NC(O)(C(F)(F)F)C2C(=O)c2cccs2)cc1` (centres undefined) the inhibition was -33.8% (inactive).
In the case of `Cc1ccc(C)c(CS(=O)(=O)c2cn(CC(=O)N3CCCCC3)c3ccccc23)c1`, the inhibition is reported as -19.4% (inactive).
For `COCC1CCN(C(=O)c2cc(COc3ccccc3SC)on2)C1` (centres undefined), the inhibition was -17.6% (inactive).
In the case of `O=c1cc(C(F)(F)F)oc2c1ccc1ccccc12`, the inhibition is reported as -3.4% (inactive).
With `COc1ccccc1N1CCN(C2CCCN(C(=O)CCC(C)=O)C2)CC1` (centres undefined) the inhibition was -21% (inactive).
For `COc1ccc(CNC(=O)c2cc3cccc(OC)c3oc2=N)cc1`, the inhibition was 4.1% (inactive).
In the case of `CC(C)(C)C(=O)Nc1cc2nn(-c3ccccc3)nc2cc1Cl`, the inhibition is reported as 87.1% (active).
With `CCCNC(=O)c1onc(CSc2nc3ccccc3[nH]2)c1C(=O)NCCC` the inhibition was 11.1% (inactive).
In the case of `CSc1ccc(/C=N/NC(=O)CNc2ccc3ccccc3c2)cc1`, the inhibition is reported as -16.8% (inactive).
In the case of `CCn1nc(C(=O)NCC(c2cccs2)N2CCOCC2)c2ccccc2c1=O` (centres undefined), the inhibition is reported as -2.4% (inactive).
In the case of `CCC(C(=O)N1CCN(c2ncccn2)CC1)c1ccccc1` (centres undefined), the inhibition is reported as 4.2% (inactive).
For `COc1ccc(-n2c(C)cc(C3=NNC(=NC4CC4)SC3)c2C)cc1`, the inhibition was -7.5% (inactive).
For `CCSc1nnc(NC(=O)c2cccnc2)s1`, the inhibition was -21.5% (inactive).
For `CC1(C)CC(=O)C=C(NC2=CC3OC(c4ccccc4)OCC3OC2=O)C1` (centres undefined), the inhibition was 61.7% (active).
With `COC(=O)C1CN(C(=O)COc2ccccc2)c2ccccc2O1` (centres undefined) the inhibition was 15.9% (inactive).
In the case of `C/C=C(/C)C(=O)OC(C)(C)[C@@H]1Cc2c(ccc3ccc(=O)oc23)O1`, the inhibition is reported as -44.4% (inactive).
With `Cc1sc(NC(=O)c2ccccc2)c(C(=O)c2ccccc2)c1C` the inhibition was 14.5% (inactive).
With `Cc1cc(-c2ccc(C)c(S(=O)(=O)NCc3ccc(OC(C)C)cc3)c2)on1` the inhibition was -14.2% (inactive).
With `COc1cccc(NC(=S)N2c3ccccc3CC2C)c1` (centres undefined) the inhibition was -26.6% (inactive).
In the case of `CC(C)(C)c1ccc(CN2C3=NCCCN3c3ccccc32)cc1`, the inhibition is reported as 112% (active).
For `CCCCOC(=O)c1cccnc1`, the inhibition was 9.9% (inactive).
For `Cc1ccc(-c2ccc(S(=O)(=O)NCC3CCCO3)cc2)cc1` (centres undefined), the inhibition was 47.8% (inactive).
With `CCCCCc1cc(=O)oc2c(C(CCN3CCCCC3)c3ccc4c(c3)OCO4)c(OC)cc(OC)c12` (centres undefined) the inhibition was 2.9% (inactive).
For `Cc1ccsc1C=Nc1ccc(O)cc1`, the inhibition was 27.4% (inactive).
For `COc1cccc(NC(=O)Nc2nc(SC)ns2)c1`, the inhibition was -38% (inactive).
In the case of `CCCc1cc(C(=O)Nc2cc(C)nn2-c2ccccc2)no1`, the inhibition is reported as 9.1% (inactive).
For `CCCCNC(=O)c1cc2c(=O)n(CC)c3ccccc3c2s1`, the inhibition was -5.9% (inactive).
With `O=C(OCCN=C1NS(=O)(=O)c2ccccc21)c1ccccc1F` the inhibition was 31.5% (inactive).
With `CC(C)(C)n1nnnc1C(c1ccc(F)cc1)N(Cc1ccc(F)cc1)Cc1ccco1` (centres undefined) the inhibition was -2.1% (inactive).
In the case of `Cc1nn(Cc2ccc(F)cc2)c(C)c1NC(=O)CCCn1nc([N+](=O)[O-])cc1C`, the inhibition is reported as -34.8% (inactive).
With `O=C(O)c1ccc(N/N=C/c2c(F)cccc2Cl)cc1` the inhibition was 26.1% (active).
In the case of `COc1ccccc1-c1nc(C#N)c(N2CCN(Cc3ccccc3)CC2)o1`, the inhibition is reported as 13.8% (inactive).
With `COC(=O)N/N=C/c1cc(C)n(-c2ccc(F)cc2)c1C` the inhibition was -30% (inactive).
In the case of `O=C(Nc1cccc(S(=O)(=O)C(F)F)c1)c1ccc(Cl)c(S(=O)(=O)N2CCOCC2)c1`, the inhibition is reported as 4.5% (inactive).
For `COc1cccc2c(Nc3ccccc3C)cc(C)nc12`, the inhibition was 6.4% (inactive).
With `CCSc1nc2ccccc2n1CC(=O)N1CCCCC1` the inhibition was 14.8% (inactive).
For `Cc1ccccc1C(=O)N1CCN(c2ccc(NC(=O)c3ccc4c(c3)OCO4)cc2)CC1`, the inhibition was 3% (inactive).
In the case of `CN(C)S(=O)(=O)c1cccc(C(=O)OCC(=O)Nc2sccc2C#N)c1`, the inhibition is reported as 5.6% (inactive).
For `CCOC(=O)CNC(c1ccccc1)c1cc(Br)ccc1NC(C)=O` (centres undefined), the inhibition was -27.2% (inactive).
With `Fc1ccc(Nc2nnc(C(F)(F)F)s2)cc1` the inhibition was 3.4% (inactive).
With `O=C(CCn1c2c(c3ccccc31)CCCC2)NNC(=O)c1ccc([N+](=O)[O-])cc1` the inhibition was -4.7% (inactive).
For `CCOC(=O)c1c(C)[nH]c(C)c1C(=O)CSc1nc2ccccc2c(=O)n1-c1ccc(F)cc1`, the inhibition was -19.8% (inactive).
In the case of `O=C(CSc1nnnn1-c1ccccc1)Nc1ncc(Cc2cccc(Cl)c2Cl)s1`, the inhibition is reported as -16.9% (inactive).
For `Cc1ccc(C(=O)n2c(N)nc3ccccc32)cc1`, the inhibition was 41.2% (active).
With `COc1cc(/C=C(/C(=O)c2cccs2)c2nc3ccccc3[nH]2)cc(OC)c1O` the inhibition was 98.8% (active).
With `CC(C(=O)Nc1c2c(cc3c1CCC3)CCC2)N1CCCC1` (centres undefined) the inhibition was 63.4% (active).
For `O=C(CSc1nnc(CNC(=O)c2ccccc2)o1)NCCc1ccccc1`, the inhibition was 72% (active).
For `C=C(C)Cc1c(C)c(C#N)c2[nH]c3ccccc3n2c1=O`, the inhibition was 19.2% (inactive).
For `Cc1ccc(-c2nc(N)sc2-c2ccccc2)cc1C`, the inhibition was -14% (inactive).
In the case of `COC(=O)CN1C(=S)N(c2ccc(Cl)cc2)C(=O)C1CC(=O)Nc1ccccc1` (centres undefined), the inhibition is reported as -29.4% (inactive).
For `O=C(Cc1ccccc1)N/N=C/c1cc(Br)cs1`, the inhibition was 1.2% (inactive).
With `O=C(COC(=O)c1cncc(Br)c1)NCCC1=CCCCC1` the inhibition was -8.5% (inactive).
With `COC(=O)c1cccc(NC(=O)/C=C/c2ccc3c(c2)OCO3)c1` the inhibition was 69% (inactive).
With `COc1cccc(C(=O)N2CCC(n3nccc3NC(=O)CCOc3ccccc3)CC2)c1` the inhibition was -25.4% (inactive).
In the case of `CCN(CC)S(=O)(=O)c1cc(NC(=O)Cn2ncc(Cl)c(Cl)c2=O)ccc1C`, the inhibition is reported as 62.3% (active).
In the case of `O=C(CSc1cccc2cccnc12)N/N=C/c1cccnc1`, the inhibition is reported as 80% (active).
With `CN1CCN(C(=S)c2ccc(Cl)cc2)CC1` the inhibition was 1.9% (inactive).
With `O=C(Nc1nccs1)c1ccc(N2CCOCC2)c([N+](=O)[O-])c1` the inhibition was -45.2% (inactive).
For `CN(C)c1ccc(C(=O)Nc2nc3c(s2)CCCC3)cc1`, the inhibition was 25.6% (inactive).
For `COc1ccc(C#Cc2ccc3c(=O)c4ccccc4n(C)c3c2)cc1`, the inhibition was 25.7% (inactive).
For `COc1cc(CNc2cccc3[nH]c(C(F)(F)F)nc23)cc(OC)c1`, the inhibition was 33% (active).
For `CCCn1c(/C=C/c2ccccc2)nc2ccccc21`, the inhibition was -41.4% (inactive).
For `O=[N+]([O-])c1cccc(Nc2nc(Cl)nc(Cl)n2)c1`, the inhibition was 14.4% (inactive).
In the case of `CSc1ccc(CN2CCC(Cc3ccccc3)CC2)cc1`, the inhibition is reported as 80.3% (active).
For `CCOC(=O)CNC(=O)CSc1nnc(NC(=O)c2ccc3c(c2)OCO3)s1`, the inhibition was -31.4% (inactive).
For `CC(=O)c1c(O)c2ccccc2n(C2CCCCC2)c1=O`, the inhibition was 57.4% (active).
For `CCCCn1c(SCC(=O)N2CCOCC2)nc2ccccc2c1=O`, the inhibition was -11.7% (inactive).
With `CCOc1ccc2nc(SCC(=O)c3ccc(O)cc3O)sc2c1` the inhibition was 51.8% (active).
In the case of `O=S(=O)(O)c1ccc(N=NNc2ccc(Br)cc2)cc1`, the inhibition is reported as -12.1% (inactive).
In the case of `Cc1c(C)c2ccc(O[C@@H]3O[C@H](CO)[C@H](O)[C@H](O)[C@H]3O)cc2oc1=O`, the inhibition is reported as -1% (inactive).
With `CCOC(=O)c1c(C)nc2sc(C(N)=O)c(N)c2c1-c1ccccc1` the inhibition was 31% (inactive).
In the case of `O=C(Cc1c(Cl)cccc1Cl)Nc1ccncc1Cl`, the inhibition is reported as 5.2% (inactive).
For `COc1ccc2c(c1OC)C(=O)N(c1ncn[nH]1)C2`, the inhibition was -15.4% (inactive).
With `O=C(CCl)Nc1cccc(S(=O)(=O)NC2=NCCC2)c1` the inhibition was 64.9% (active).
For `COc1ccc(C2NC(=O)CCC2[N+](=O)[O-])cc1` (centres undefined), the inhibition was -17.7% (inactive).
In the case of `CCC1Oc2ccc(C)cc2N(CC(=O)NCCN2CCOCC2)C1=O` (centres undefined), the inhibition is reported as -21% (inactive).
For `CCN(CC)C(=S)SC1CCCCN(C(=O)c2ccc(F)cc2)C1=O` (centres undefined), the inhibition was -8% (inactive).
With `COc1ccc(C(=O)N/N=C/c2ccc(OC)c(COc3ccc(F)cc3)c2)cc1` the inhibition was 56.6% (active).
For `O=C1C2C3C=CC(CO)(O3)C2C(=O)N1c1ccc(-c2ccccc2)cc1` (centres undefined), the inhibition was 35.6% (inactive).
In the case of `CCCN1C(=O)/C(=C/c2ccc3c(c2)OCO3)NC1=S`, the inhibition is reported as -29.7% (inactive).
In the case of `COc1ccc(C(C(=O)NC2CCCC2)N(C(=O)c2ccoc2C)c2ccc(C)cc2)cc1` (centres undefined), the inhibition is reported as -10.4% (inactive).
With `FCCCOc1ccc(-c2ccnc(-c3ccccc3)n2)cc1` the inhibition was -45.6% (inactive).
For `CCOC(=O)CN(c1ccccc1C)S(=O)(=O)c1ccc(Cl)cc1`, the inhibition was 21.3% (inactive).
For `O=S(=O)(/N=C(/NC(=S)Nc1ccccc1)c1ccccc1)c1ccc(Cl)cc1`, the inhibition was -32.1% (inactive).
With `Cc1cccc(Cn2c(O)c(N=NC(=S)Nc3ccccc3F)c3ccccc32)c1` the inhibition was 14.6% (inactive).
